In the library only some 3.5% were active in any assay of this set; here they are far more common.
GDH-TPI inh – GDH-TPI coupling enzyme inhibitors, primary screen, artefact control for M. tuberculosis FBA inhibitor project, biochemical, absorbance, full deck; 360,000 compounds, 1.2% hits; inhibition, % at 4.8 µM; GDH-TPI coupled enzyme counterscreen, NADH absorbance; AID 588335, 2011; in the data active means inhibition above about 30%;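 further: 0% = DMSO wells and 100% = wells lacking the enzyme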
FBA Mtb inh – Mtb FBA enzyme inhibitors, primary screen, biochemical, fluorescence, strain H37Rv | purified M. tuberculosis FBA, fluorescence read-out | inhibition, % at 1 µM | 360,000 compounds, 2.3% hits | AID 588726, 2011; in the data active means inhibition above about 27%;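 further: 0% = vehicle and 100% = reference inhibitor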
UGM FP inh – M. tuberculosis UGM enzyme inhibitors, primary screen, biochemical, fluorescence polarization, single point | purified UGM, fluorescence polarization probe displacement | UDP-galactopyranose mutase (Mycobacterium tuberculosis (strain ATCC 25618 / H37Rv)), … | AID 504406, 2011 | inhibition, % at 10 µM | 320,000 compounds, 0.06% hits; in the data active means inhibition above about 10%, passing the limit was not always enough
Mtb bLac sens – beta-lactam sensitization of Mtb H37Rv, H37Rv; M. tuberculosis H37Rv growth with meropenem, percent inhibition; AID 434955, 2010; 330,000 compounds, 0.27% hits; inhibition, % at 25 µM; call rule not given here;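 further: growth measured after seven days incubation then overnight dye step; 0% = bacteria only wells and 100% = bacteria with antibiotic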
Rv3671c protease – Rv3671c serine protease inhibitors, primary screen, biochemical, fluorescence polarization, M. tuberculosis H37Rv. inhibition, % at 5.96 µM. 320,000 compounds, 0.048% hits; in the data active means inhibition above about 38%;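 further: extracellular domain of Rv3671c used as enzyme; 0% = enzyme with DMSO and 100% = no enzyme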
Target sequence (P9WHR9 whole entry, looked up, the tested form may be a part): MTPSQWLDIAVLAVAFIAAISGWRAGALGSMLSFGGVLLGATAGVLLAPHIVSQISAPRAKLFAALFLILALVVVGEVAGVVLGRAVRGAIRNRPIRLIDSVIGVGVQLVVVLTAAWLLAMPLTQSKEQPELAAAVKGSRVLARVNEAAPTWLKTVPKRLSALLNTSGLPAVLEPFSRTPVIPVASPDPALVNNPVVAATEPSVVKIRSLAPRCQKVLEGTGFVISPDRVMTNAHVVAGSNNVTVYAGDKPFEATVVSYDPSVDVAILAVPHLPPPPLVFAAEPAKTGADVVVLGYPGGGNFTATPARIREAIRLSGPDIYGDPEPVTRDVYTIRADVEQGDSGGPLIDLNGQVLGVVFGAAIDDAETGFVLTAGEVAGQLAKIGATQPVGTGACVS
* = called active by the depositor.

Cc1ccc(C)c(-n2c(=O)c(C#N)cc3c(=O)n4ccccc4nc32)c1 was read as GDH-TPI inh 4, FBA Mtb inh 133*, UGM FP inh 0, Mtb bLac sens 1 and Rv3671c protease 5.
For CCCC(=O)Nc1cccc(-c2cn3cccnc3n2)c1 the results were GDH-TPI inh 30, FBA Mtb inh 189*, UGM FP inh -2, Mtb bLac sens -8 and Rv3671c protease 3.
CCOC(=O)c1cnc2c([N+](=O)[O-])cnn2c1C was read as GDH-TPI inh 37*, FBA Mtb inh 0, UGM FP inh -2, Mtb bLac sens 0 and Rv3671c protease 0.
`Cc1nn2cc(-c3ccc(Cl)cc3)nc2s1` gave GDH-TPI inh 17, FBA Mtb inh 0, UGM FP inh 0, Mtb bLac sens 9 and Rv3671c protease 4.
For Cc1ccc(Cn2nnc3c(=O)[nH]c(C4CCN(S(=O)(=O)c5ccccc5F)CC4)nc32)cc1 the results were GDH-TPI inh 2, FBA Mtb inh 0, UGM FP inh 2, Mtb bLac sens 5 and Rv3671c protease -8.
Screening COc1cc(C(=O)N2CCN(C(=O)c3ccco3)CC2)c([N+](=O)[O-])cc1OC returned GDH-TPI inh 5, FBA Mtb inh -1, UGM FP inh 1, Mtb bLac sens -9 and Rv3671c protease 5.
Fc1ccc(-c2nc3ccccn3c2NCc2ccc3c(c2)OCO3)cc1 was read as GDH-TPI inh 15, FBA Mtb inh 39*, UGM FP inh 0, Mtb bLac sens 3 and Rv3671c protease 5.
For NC(=S)N/N=C/C=C/c1ccccc1 the results were GDH-TPI inh 38*, FBA Mtb inh 1, UGM FP inh -2, Mtb bLac sens 98 and Rv3671c protease -10.
Screening CCOC(=O)C1CCN(C(=O)Cn2cnc3sc(C)c(S(=O)(=O)N4CCCCC4)c3c2=O)CC1 returned GDH-TPI inh 5, FBA Mtb inh -2, UGM FP inh -3, Mtb bLac sens -1 and Rv3671c protease 1.
For C[C@H](CO)N1C[C@H](C)[C@@H](CN(C)C)Oc2c(NS(=O)(=O)c3ccccc3)cccc2C1=O the results were GDH-TPI inh 0, FBA Mtb inh -1, UGM FP inh 3, Mtb bLac sens -1 and Rv3671c protease 1.
Screening Cc1[nH]c(C(=O)N/N=C/c2ccc(C(=O)O)cc2)c(C)c1C(=O)N/N=C/c1ccc(C(=O)O)cc1 returned GDH-TPI inh 74*, FBA Mtb inh -1, UGM FP inh -1, Mtb bLac sens 4 and Rv3671c protease -7.
For COc1ccccc1CNC(=O)CS(=O)(=O)c1ccc(C)cc1 the results were GDH-TPI inh -7, FBA Mtb inh 2, UGM FP inh 0, Mtb bLac sens -13 and Rv3671c protease -5.
For CC(Oc1ccc(Cl)cc1Cl)C(=O)NCc1ccncc1 (configuration not stated) the results were GDH-TPI inh 8, FBA Mtb inh 0, UGM FP inh 2, Mtb bLac sens 44 and Rv3671c protease 8.
For O=C(NCc1ccco1)c1ccccc1 the results were GDH-TPI inh 3, FBA Mtb inh 2, UGM FP inh -3, Mtb bLac sens 6 and Rv3671c protease 4.
COc1ccc(N2C(=O)CS/C2=N\C(=S)Nc2ccccc2)cc1 was read as GDH-TPI inh 37*, FBA Mtb inh 0, UGM FP inh -1, Mtb bLac sens -5 and Rv3671c protease -11.
`Cc1cc(C)c2nc(NC(=O)C3CSC4(C)CCC(=O)N34)sc2c1` (configuration not stated) gave GDH-TPI inh 5, FBA Mtb inh 4, UGM FP inh 3, Mtb bLac sens -3 and Rv3671c protease 2.
`CCOC(=O)c1sc(NC(=O)c2ccc(C)s2)cc1C` gave GDH-TPI inh 43*, FBA Mtb inh 6, UGM FP inh 1, Mtb bLac sens 31 and Rv3671c protease -10.
COc1c2ccc(C(=O)NCCCCc3ccccc3)cc2nn1C was read as GDH-TPI inh 3, FBA Mtb inh 26, UGM FP inh 1, Mtb bLac sens -9 and Rv3671c protease 5.
C=CCn1c(CC(=O)OC)csc1=Nc1ccc(C(C)=O)cc1 was read as GDH-TPI inh 31*, FBA Mtb inh 4, UGM FP inh -1, Mtb bLac sens 3 and Rv3671c protease -1.
For CCc1ccc([C@H]2[C@@H]3C(=O)C[C@@H]4C(=O)N(Cc5ccccc5)C(=O)[C@@H]4[C@@H]3CN2S(=O)(=O)c2ccc(C)cc2)cc1 the results were FBA Mtb inh -1.
For COc1ccc(NC(=S)NNc2ccc(S(=O)(=O)Nc3ccccc3C(=O)O)cc2[N+](=O)[O-])cc1 the results were GDH-TPI inh 41*, FBA Mtb inh -4, UGM FP inh 1, Mtb bLac sens -8 and Rv3671c protease 22.
Screening CCOc1ccc(-n2c(C)cc(/C=N/Nc3nc(C)cc(=O)[nH]3)c2C)cc1 returned GDH-TPI inh 36*, FBA Mtb inh 3, UGM FP inh 2, Mtb bLac sens 57 and Rv3671c protease 6.
`COc1ccc(CN2CCN(Cc3csc(C(C)=O)c3)CC2CCO)c(C)c1C` (configuration not stated) gave GDH-TPI inh -3, FBA Mtb inh -4, UGM FP inh -2, Mtb bLac sens -5 and Rv3671c protease 1.
For N#C/C(=C(/O)c1cccs1)c1nc2ccccc2[nH]1 the results were GDH-TPI inh 39*, FBA Mtb inh 14, UGM FP inh 3, Mtb bLac sens inconclusive and Rv3671c protease 9.
Screening O=C(O)CCc1ccc(-c2ccc(F)cc2)n1CC1CCCO1 (configuration not stated) returned GDH-TPI inh -4, FBA Mtb inh 18, UGM FP inh 0, Mtb bLac sens 8 and Rv3671c protease 7.
CCN(CC)c1ccc(/C=N/NC(=O)c2ccco2)c(O)c1 was read as GDH-TPI inh 41*, FBA Mtb inh 4, UGM FP inh 1, Mtb bLac sens 11 and Rv3671c protease 13.
Screening CCOc1nc2ccccc2cc1/C=C/C(=O)O returned GDH-TPI inh -4, FBA Mtb inh 1, UGM FP inh 2, Mtb bLac sens -5 and Rv3671c protease 3.
Screening N#Cc1nc(-c2cccs2)oc1NCc1ccccc1 returned GDH-TPI inh 22, FBA Mtb inh active, UGM FP inh -4, Mtb bLac sens 56 and Rv3671c protease -1.
Screening CCN(CC)S(=O)(=O)c1ccc(/C(O)=C(\C#N)c2nc3ccccc3n2C)cc1 returned GDH-TPI inh 39*, FBA Mtb inh 2, UGM FP inh 2, Mtb bLac sens 3 and Rv3671c protease -9.
`Cn1c2ccccc2c2c(C(=O)N3CCC4(CC3)OCCO4)cn(C3CCCCC3)c(=O)c21` gave GDH-TPI inh 0, FBA Mtb inh 15, UGM FP inh 0, Mtb bLac sens -2 and Rv3671c protease 2.
Screening O=C(N/N=C/c1cccnc1)c1cc2ccccc2o1 returned GDH-TPI inh 31*, FBA Mtb inh 5, UGM FP inh -1, Mtb bLac sens 4 and Rv3671c protease -6.
`CCOC(=O)c1cc(-c2ccccc2)nc2nc(N(CC)CC)sc12` gave GDH-TPI inh 10, FBA Mtb inh 65*, UGM FP inh 0, Mtb bLac sens 24 and Rv3671c protease -16.
